PubChem BioAssay (Tox21)
A number with no mark means an inactive call. The source made the active and inactive calls. Calls come from the whole dose curve; as a rule, active = well fitted curve in the direction sought with a large enough effect in the repeat runs; inconclusive = weak or mixed curves; inactive = flat fitted curve, though single readings scatter.
% is set by controls: 0 for no effect and ±100 for the full control effect.

Experiment: qHTS assay to test for compound auto fluorescence at 535 nm (green) in HepG2 cell free culture (AID 720686)
Details: Cell-free medium, green autofluorescence 485/535 nm; series mostly up to 91.3 µM
Source text: U.S. Tox21 Program National Center for Advancing Translational Sciences [NCATS] NIH Chemical Genomics Center [NCGC] U.S. Environmental Protection Agency [EPA] National Institutes of Environmental Health Sciences [NIEHS] National Toxicology Program [NTP] U.S. Food and Drug Administration [FDA] Tox21 Assay Overview: Compound auto fluorescence often interferes with screening of the compound library against various biological targets and signaling pathways. Some of these compounds may have fluorophoric properties. Such properties may interfere with the assay outputs resulting in false positives and/or negatives. To decrease such complications and ensure the compound activities are relevant in terms of biological response, the Tox21 10K compound library was screened for auto fluorescence. From the fluorophores used as reporter signals in our screening assays, the auto fluorescence equivalencies of compounds against three fluorophores have been evaluated: Triamterene, Fluorescein and Rose Bengal sodium for blue, green and red fluorescence, respectively. The fluorescence intensities were measured using Excitation/Emission wavelengths at 405/460nm, 485/535nm and 540/590nm for blue, green and red labels, respectively. This assay includes the green fluorescence data.
Tox21 Assay Protocol Summary: 5 uL of culture medium (MEM containing 10% FBS) per well was dispensed into black wall/clear bottom 1536-well plates using a Multidrop Combi Dispenser (ThermoFisher Scientific, Waltham, MA). After 23 nL compound or DMSO vehicle was transferred into assay plate by a pintool work station (Kalypsys, San Diego, CA), fluorescence intensities in the assay plates were measured by an Envision (PerkinElmer, Shelton, CT) plate reader using three labels for measuring blue, green and red fluorescence at […] 460, 535 and 590nm respectively.
For `O=C(O)Cc1cc(I)c(Oc2ccc(O)c(I)c2)c(I)c1`, the outcome was “inactive”. For `COc1ccc(C(C)=O)cc1`, the outcome was “inactive”. In the case of `CC(C)(C)c1ccc(OCC2CO2)cc1` (stereo not given), the outcome is reported as “inactive”. In the case of `CN1CCC(=C2c3ccccc3CCc3sccc32)CC1`, the outcome is reported as “inactive”. For `Oc1ccc(O)c2c(O)cccc12`, the outcome was “inactive”. In the case of `OCCC1CCCCN1` (stereo not given), the outcome is reported as “inactive”. In the case of `CC(C)CCCC(C)CCO` (stereo not given), the outcome is reported as “inactive”. For `CCCCC(CC)(CO)CO`, the outcome was “inactive”. For `O=c1c2ccccc2nnn1CCl`, the outcome was “inactive”. With `N#CCCNCCC#N` the outcome was “inactive”. With `CCOC(=O)C1=NN(c2ccccc2)C(=O)C1` the outcome was “inactive”. With `Nc1ccc(C(=O)Nc2ccccc2N)cc1` the outcome was “inactive”. For `CC(=O)CC(=O)c1ccccc1`, the outcome was “inactive”. For `O=S1(=O)N=C(O)c2ccccc21`, the outcome was “inactive”. In the case of `Oc1ccc(Cc2ccccc2)cc1`, the outcome is reported as “inactive”. With `O=C(O)/C=C/c1cnc[nH]1` the outcome was “inactive”. For `O=C(O)C1CCC(C(=O)O)CC1` (stereo not given), the outcome was “inactive”. For `CC(=O)O[C@@H]1C(=O)O[C@@H]2[C@H]1OC(=O)[C@@H]2OC(C)=O`, the outcome was “inactive”. For `CC(C)NCC(O)COc1ccc(CC(N)=O)cc1` (stereo not given), the outcome was “inactive”. With `CC1(C)CCC(C)(C)c2cc(NC(=O)c3ccc(C(=O)O)cc3)ccc21` the outcome was “inactive”. `CC[C@]12CCCN3CCc4c(n(c5ccccc45)C(=O)C1)[C@@H]32` gave a fluorescence, % of fluorescein control of -0.019% [at 18.6 µM]. In the case of `CC(O)C1CCCCC1` (stereo not given), the outcome is reported as “inactive”. With `Cc1ccccc1N=Nc1ccc(N=Nc2c(O)ccc3ccccc23)c(C)c1` the outcome was “inactive”. For `CC(=O)SCc1ccco1`, the outcome was “inactive”. In the case of `O=C(/C=C/c1ccc(O)c(O)c1)O[C@@H]1C[C@](O)(C(=O)O)C[C@@H](O)[C@H]1O`, the outcome is reported as “inactive”. In the case of `COc1cc(C(C)(C)C)c(O)c(C(C)(C)C)c1`, the outcome is reported as “inactive”. For `CCN(CC)CCNC(C(=O)OCCC(C)C)c1ccccc1` (stereo not given), the outcome was “inactive”. With `C=CC(=O)OCC(C)OCC(C)OCC(C)OC(=O)C=C` (stereo not given) the outcome was “inactive”. With `O=S(=O)(O)c1ccc(O)c2ncccc12` the outcome was “inactive”. In the case of `Cc1ncsc1CCO`, the outcome is reported as “inactive”. With `CN(C)CC/C=C1\c2ccccc2COc2ccccc21` the outcome was “inactive”. With `O=C(CC(=O)c1ccccc1)c1ccccc1` the outcome was “inactive”. For `NC(=S)N/N=C/c1cccnc1`, the outcome was “inactive”. In the case of `C[C@H](CCC(=O)O)[C@H]1CC[C@H]2[C@@H]3[C@H](O)C[C@@H]4C[C@H](O)CC[C@]4(C)[C@H]3CC[C@]12C`, the outcome is reported as “inactive”. With `C#CCOC(=O)[C@@H](C)Oc1ccc(Oc2ncc(Cl)cc2F)cc1` the outcome was “inactive”. In the case of `CC(C)(C)c1cc(O)c(C(C)(C)C)cc1O`, the outcome is reported as “inactive”. With `C1=Cc2ccccc2C1` the outcome was “inactive”. In the case of `S=C(S)NCCNC(=S)S`, the outcome is reported as “inactive”. In the case of `Cc1occc1S`, the outcome is reported as “inactive”. Compound `CCCCCCCCCCCCCCCCCBr` has a fluorescence, % of fluorescein control of 0.134% [at 18.6 µM].
